This is one part of a sample in which hits are shown more often than they occur.
LDHA block: LDHA (human) enzyme inhibition; P00338; purified LDHA, NADH/diaphorase-resazurin fluorescence; hits give low values; activity change, % (values are at about 110 or 230 µM); 0.15% of 480,000 active; AID 1347041; in the data active = activity change below about -30%; inconclusive = mostly about -25% to -30%;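 also: plate controls were DMSO wells for no effect and wells without enzyme for full effect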
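LDH5 2 nM; NADH 0.06 mM, pyruvate 0.2 mM; 200 mM Tris pH 7.4, EDTA, Tween-20; 5 min RT. Detection: diaphorase 0.133 mg/mL + resazurin 37 µM, fluorescence ex540/em590 at 0 and 20 min; normalized to enzyme-free and DMSO wells.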
Mito fusion act: inhibitors of mitochondrial division or activators of mitochondrial fusion. S. cerevisiae fusion-defective mutant growth rescue, CellTiterGlo 48 h. Potency, µM (doses to about 46.1 µM), for inactives: at the top dose growth rescue (activation), actives largely listed as activators. 0.23% of 320,000 active; also: potency is read from the fitted curve at half-maximal effect; % of control where 0% means no effect; nearly all actives have a fitted effect of over 45% in size
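Yeast fusion mutant, YPEG (non-fermentable carbon), compound, 48 h at 37C non-permissive; CellTiterGlo added, 10 min RT, luminescence read. Rescued growth = division inhibition.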
RGS4 inhibitor: blocks human RGS4-accelerated GTP hydrolysis; P49798; Transcreener GDP fluorescence polarization, RGS4-accelerated GTP hydrolysis; Potency, µM (doses to about 114 µM), inactives show top-dose activity change, negative = inhibition, usual class: inhibitors; 0.039% of 390,000 active; AID 504845; also: potency is read from the fitted curve at half-maximal effect; % is scaled to controls: 0 for no effect and ±100 for the full control effect; nearly all actives have a fitted effect of over 75% in size
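MLSMR compounds (23 nl, pin-transferred) preincubated 10 min at room temperature with a 500nM (2x) first reagent, then RGS4 at 900nM (2x) plus Transcreener GDP mix added; fluorescence polarization (620/688 nm) read before and after 90 min at 30 °C.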
ClpP mod: qHTS Assay for Activators of ClpP | AID 651965, 2013 | 1.9% of 340,000 active | ATP-dependent Clp protease proteolytic subunit (Bacillus subtilis (strain 168)), P80244 | purified B. subtilis ClpP, FRET peptide cleavage, 20 min | Potency, µM (titrated, usually from 57.5 µM), for the others: at the highest dose activity change, negative = active; active = well fitted falling curve with a large enough effect; inconclusive = small, poorly fitted or top-dose-only effect; inactive = no such curve, though single readings can be large or run the other way; also: potency is read from the fitted curve at half-maximal effect; the source files actives as falling curves though it sought activators and does not explain the sign; nearly all actives have a fitted effect of over 65% in size
Target sequence (P80244 whole entry, looked up): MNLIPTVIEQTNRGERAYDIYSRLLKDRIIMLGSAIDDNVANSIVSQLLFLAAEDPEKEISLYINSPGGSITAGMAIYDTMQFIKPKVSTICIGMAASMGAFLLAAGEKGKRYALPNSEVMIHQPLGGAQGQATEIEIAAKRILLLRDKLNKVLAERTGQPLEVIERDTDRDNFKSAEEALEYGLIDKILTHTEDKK
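FRET quenching reversal measured ClpP activation: 10 microg/mL B. subtilis ClpP at pH 8 with the FRET-FV decapeptide, read at 430 nm after 320 nm excitation. The 20-min minus 0-min signal was scaled between DMSO/no-enzyme wells and ADEP (5.8 microM final).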
mIDH1 inhibitor: blocks human mutant IDH1 R132H enzyme; AID 602179; O75874; Potency, µM (titrated, usually from 76.6 µM), for inactives: at the top dose activity change, negative = inhibition, actives largely listed as inhibitors; IDH1-R132H enzyme, NADPH consumption, diaphorase/resazurin fluorescence; 0.093% of 390,000 active; also: potency is read from the fitted curve at half-maximal effect; % is scaled to controls: 0 for no effect and ±100 for the full control effect; nearly all actives have a fitted effect of over 65% in size
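IDH1-R132H (0.5 ug/mL) preincubated 30 min with compound, then NADPH (0.016 mM) and alpha-KG (2 mM) added; 80 min at RT, pH 7.5. Remaining NADPH coupled via diaphorase/resazurin to fluorescence (540/590 nm); concentration-response curves normalized to no-enzyme control.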
S-ASM inh: blocks human secretory acid sphingomyelinase | P17405 | Potency, µM (series often up to 57.5 µM), for the others: at the highest dose activity change, negative = inhibition, actives largely listed as inhibitors | 0.006% of 340,000 active | placental ASM, HMU-PC fluorogenic substrate, 60 min; also: potency is read from the fitted curve at half-maximal effect
Target sequence (P17405 47-631 limits assumed): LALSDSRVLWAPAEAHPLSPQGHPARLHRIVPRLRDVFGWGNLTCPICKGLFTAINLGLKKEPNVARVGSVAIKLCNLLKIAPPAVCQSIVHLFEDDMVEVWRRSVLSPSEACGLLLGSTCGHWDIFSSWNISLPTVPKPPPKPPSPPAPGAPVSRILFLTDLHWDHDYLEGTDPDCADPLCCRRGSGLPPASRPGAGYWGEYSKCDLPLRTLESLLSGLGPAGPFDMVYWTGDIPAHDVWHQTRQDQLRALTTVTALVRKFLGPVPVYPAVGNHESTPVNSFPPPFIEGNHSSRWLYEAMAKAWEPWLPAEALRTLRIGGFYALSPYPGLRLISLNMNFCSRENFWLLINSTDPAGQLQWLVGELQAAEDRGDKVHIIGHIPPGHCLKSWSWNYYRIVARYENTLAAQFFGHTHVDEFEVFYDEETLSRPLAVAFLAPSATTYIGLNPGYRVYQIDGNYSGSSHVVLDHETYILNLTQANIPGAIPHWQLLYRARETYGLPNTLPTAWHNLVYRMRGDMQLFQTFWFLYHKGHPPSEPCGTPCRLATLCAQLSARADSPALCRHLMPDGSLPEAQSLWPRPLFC
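Human placenta-derived ASM preincubated with compound 10 min at room temperature, then reacted with 9 uM (final) fluorogenic HMU-PC substrate for 60 min at 37 C. Stop solution raises pH to 10; fluorescence read at Ex 386/Em 447 nm.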
Resorufin autofl: autofluorescence interference, mutant IDH1 hit counter-screen; 750 tested, under 10 active; AID 623980; shares compounds with mIDH1 inhibitor; Resorufin detection reagent fluorescence interference, cell-free; inhibition of signal, % at 51.2 µM;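 also: 0% = wells with normal resorufin and full inhibition = wells lacking resorufin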
IDH1 WT: selectivity of mutant IDH1 inhibitors: human wild-type IDH1; AID 623995; Potency, µM (doses to about 115 µM), inactives show at the highest dose activity change, negative = inhibition, usual class: inhibitors; shares compounds with mIDH1 inhibitor; 9% of 750 active; WT IDH1 enzyme, NADPH diaphorase/resazurin fluorescence;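 also: potency is read from the fitted curve at half-maximal effect; 0% = full WT IDH1 enzyme control and full inhibition = no enzyme wells; nearly all actives have a fitted effect of over 55% in size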
IDH1 R132H conf: inhibits human mutant IDH1 enzyme in cherrypick confirmation; shares compounds with mIDH1 inhibitor; IDH1 R132H enzyme, NADPH diaphorase/resazurin fluorescence; Potency, µM (highest dose often 76.6 µM), for the others: top-dose activity change, negative = inhibition, most hits filed as inhibitors; 83% of 750 active; AID 624002; also: potency is read from the fitted curve at half-maximal effect; nearly all actives have a fitted effect of over 50% in size
Numbers without * were called inactive; ? = inconclusive; . = not tested or not shown; [ ] = dose if it differs, or a comment. Unless noted, calls follow the shape of the dose curve; as a rule, active = well fitted curve in the direction sought with a large enough effect; inconclusive = small, poorly fitted or top-dose-only effect, or another doubt; inactive = no such curve, though single readings can be large; an effect the other way counts as inactive or inconclusive.

SMILES	LDHA block	Mito fusion act	RGS4 inhibitor	ClpP mod	mIDH1 inhibitor	S-ASM inh	Resorufin autofl	IDH1 WT	IDH1 R132H conf
COc1cc(C(=O)N(Cc2nc3ccccc3c(=O)[nH]2)C(C)C)cc(Cl)c1OCC(N)=O	0	.	.	.	.	.	.	.	.
Cc1cnc2c(S(=O)(=O)N(C)C3CCCCCC3)cccc2c1	6	.	.	.	.	.	.	.	.
Cc1ccc(N(C(=O)c2sc(C)nc2C)C(C(=O)NCc2ccco2)c2ccccc2)cc1 (stereo not drawn)	-8	-8%	-6%	-1%	?	0%	-8	-1%	35µM*
OC(c1cccc(Cl)c1)c1nc(/C=C/c2ccc(C(F)(F)F)cc2)cs1 (stereo not drawn)	-4	.	.	?	.	.	.	.	.
Cc1ccc(C2=NN=C(NC(=O)CSc3nncn3C)SC2)cc1	-5	-1%	?	1%	32µM*	-1%	-4	323%	45µM*
CCOc1cccc(N(C(=O)C2COc3ccccc3O2)C(C(=O)NC2CCCCC2)c2ccc(O)cc2)c1 (stereo not drawn)	0	-7%	-1%	2%	?	0%	5	10%	5.6µM*
Cc1ccc(O)c(-c2n[nH]c3c2C(c2ccc(F)cc2)N(Cc2ccco2)C3=O)c1 (stereo not drawn)	-4	.	1%	-5%	40µM*	.	-6	-14%	28µM*
Cc1cc(C)c(-c2n[nH]c3c2C(c2ccccc2F)N(Cc2ccco2)C3=O)c(O)c1 (stereo not drawn)	-9	.	-19%	-4%	?	.	-8	7%	?
CSc1cccc(NC(=O)CSc2ncccc2C(=O)Oc2cccc([N+](=O)[O-])c2)c1	-8	5%	?	-1%	-2%	-2%	.	.	.
COc1ccc(-c2cc3c(=O)[nH]nc(SCC(=O)N4CCC(C)CC4)n3n2)cc1OC	0	.	.	.	.	.	.	.	.
CN1CC(c2ccccn2)C2(SC(=S)N(Cc3ccccc3)C2=O)C12C(=O)Nc1ccccc12 (stereo not drawn)	5	4%	-48%	-6%	?	-6%	-2	-2%	20µM*
Cc1ccc(C)c(NC(=O)CSc2nccn2Cc2ccccc2Cl)c1	3	.	.	.	.	.	.	.	.
Cc1ccc2c(c1)c1c3n2CCN(C(=O)CCl)C3CCC1 (stereo not drawn)	3	0%	-2%	.	46µM*	-5%	-1	?	16µM*
C[C@H](CO)N1C[C@H](C)[C@@H](CN(C)Cc2ccc(C(=O)Nc3ccccc3N)cc2)Oc2c(NC(=O)C3CCCCC3)cccc2C1=O	4	.	-8%	-3%	40µM*	0%	-14	?	28µM*
COc1ccc(C(=O)N2CCCc3ccccc32)cc1	-18	-3%	21%	-3%	3%	1%	.	.	.
Cc1cc(NS(=O)(=O)c2ccc(NS(=O)(=O)c3ccc(CC(C)C)cc3)cc2)nc(C)n1	6	5%	-10%	.	18µM*	2%	0	2%	16µM*
O=C(Nc1cc(C(F)(F)F)ccc1Cl)C1(F)C(F)(F)C(F)(F)C(F)(F)C(F)(F)C1(F)F	7	.	.	.	.	.	.	.	.
CC(C)c1ccc(S(=O)(=O)NCCc2ncc3ccccn23)cc1	9	.	.	.	.	.	.	.	.
CCOC(=O)Cn1c(=NC(=O)c2sc3ccccc3c2Cl)sc2cc(S(N)(=O)=O)ccc21	-7	2%	-53%	?	4%	30%	.	.	.
N#CC1=C(N)N(c2ccccc2)C(c2ccccc2)C1(C#N)C#N (stereo not drawn)	0	-1%	6%	10µM*	1%	-19%	.	.	.
COc1ccc(-c2oc(NC(=O)CCl)c(C#N)c2-c2ccc(OC)cc2)cc1	1	-7%	?	-9%	29µM*	?	10	79µM*	8.9µM*
Cc1ccc2nc3c(nc2c1C)CCCC3	-3	-22%	-10%	0%	0%	0%	.	.	.
COc1cccc(C2c3c(-c4cc(Cl)c(C)cc4O)n[nH]c3C(=O)N2Cc2cccnc2)c1 (stereo not drawn)	-1	6%	-38%	3%	?	-25%	-1	1%	16µM*
CCN(C(=O)COC(=O)c1c(C)nn(-c2ccccc2)c1C)C1CCS(=O)(=O)C1 (stereo not drawn)	-6	-5%	-2%	.	6%	3%	.	.	.
N=c1c(S(=O)(=O)c2ccccc2)cc2c(=O)n3ccccc3nc2n1CC1CCCO1 (stereo not drawn)	0	2%	-4%[11.4 µM]	?	?	134%	-2	8%	35µM*
SMILES	LDHA block	Mito fusion act	RGS4 inhibitor	ClpP mod	mIDH1 inhibitor	S-ASM inh	Resorufin autofl	IDH1 WT	IDH1 R132H conf
O=C(NC1CCCCC1)C(c1cccs1)N(C(=O)C(F)(F)F)c1ccccc1 (stereo not drawn)	-2	5%	-15%	1%	?	0%	-12	5%	20µM*
CCOC(=O)CCCNC(=O)COC(=O)c1cc(-c2cccs2)nc2ccccc12	7	.	.	.	.	.	.	.	.
CCC(C)(Nc1ccccc1)c1nnnn1-c1cccc(C)c1 (stereo not drawn)	1	.	.	.	.	.	.	.	.
Cc1occc1C(=O)N(Cc1cccs1)C1CC1	-5	.	.	.	.	.	.	.	.
COc1ccc(Cl)cc1NC(=O)Cn1c(SCc2cccc(C)c2)nc2ccncc21	0	.	.	.	.	.	.	.	.
Cn1c(=O)c2ccccc2n(CC(=O)Nc2ccc(Cl)cc2F)c1=O	2	.	.	.	.	.	.	.	.
CC(C)=CCC/C(C)=C/CNC(=O)C[C@H]1C[C@H](C(=O)N2CCCCC2)[C@@]2(C)c3[nH]c4cc(CCC(=O)N(C)C)ccc4c3CCN2C1=O	5	.	17%	1%	?	-7%	-7	-8%	25µM*
COc1cccc(-c2coc3c(C)c4oc(=O)c(CCC(=O)O)c(C)c4cc23)c1	-6	19%	?	.	26µM*	34%	12	35µM*	25µM*

Screening data from PubChem BioAssay.
